Source: PubChem BioAssay
An excerpt weighted towards active compounds, which were near 1.6% of everything screened.
KCNQ2 pot = potentiators of rat KCNQ2 potassium channel | B-score at 10 µM | hit rate 0.54% among 310,000 | O88943 | CHO-K1 KCNQ2, FluxOR thallium flux fluorescence; active compounds read high | AID 2239;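 active = fluorescence ratio B-score at least 3 SD of library B-scores, with initial fluorescence B-score within 3 of them, cut at about 5.3 in these data; same plate scores as AID 2156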;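 note: B-score of peak minus minimum over baseline fluorescence ratio after K+ and Tl+ stimulus; positive B-score means potentiation of KCNQ2 with more thallium influx and brighter signal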
KCNQ2 inh = inhibitors of rat KCNQ2 potassium channel | B-score at 10 µM | CHO-K1 KCNQ2, FluxOR thallium flux, 20 min; active compounds read low | O88943 | hit rate 1.1% among 310,000 | AID 2156;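 active = fluorescence ratio B-score at most minus 3 library SDs, with starting brightness B-score within 2 library SDs, cut at about -5.5 in these data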
Kir21 confirm = confirmation of mouse Kir2.1 potassium channel inhibitors. shares compounds with KCNQ2 pot. Kir2.1-expressing cells, FluxOR thallium flux fluorescence; active compounds read low. Tl flux remaining, % of negative control (active compounds read low), % at 10 µM. hit rate 41% among 2,300;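 active = Primary-screen hit whose thallium flux fell at least 3 control SD below untreated wells in both duplicates, with normal baseline fluorescence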;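 note: 0% = blank wells without stimulus and 100% = stimulated no-compound controls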
HEK293 Tl flux = counter-screen for Kir2.1 inhibitors: effect in parental HEK293 cells; shares compounds with KCNQ2 pot; FluxOR thallium flux fluorescence; 0% = unstimulated blank wells; FluxOR signal as % of negative control (100 = no effect), % at 10 µM; hit rate 19% among 2,300;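 active = dye signal at least 3 control SD above or below untreated wells in both duplicates, raw fluorescence within 3, either direction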;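 note: percent is based on the flux ratio of peak minus minimum fluorescence over baseline F0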
CHO-K1 ctr = parental CHO-K1 activity in KCNQ2 potentiator counter-screen; shares compounds with KCNQ2 pot; activity increase over 3SD of controls, % at 10 µM; parental CHO-K1 cells, FluxOR thallium flux fluorescence; zero = vehicle mean+3SD, 100% = vehicle-minus-blank window; hit rate 43% among 1,200;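 active = signal rise of at least 3 SD above the untreated control mean, in both duplicate wells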;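 note: counter screen of KCNQ2 potentiator hits so any rise reflects channel-independent effects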
KCNQ1 pot spec = tests whether KCNQ2 potentiators also act on human KCNQ1 | activation over 3SD threshold, % at 10 µM | shares compounds with KCNQ2 pot | hit rate 28% among 1,200 | CHO KCNQ1 stable, FluxOR thallium flux fluorescence; beyond 3SD, as % of vehicle-control signal | AID 2283;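 active = fluorescence ratio rise of at least 3 SD of vehicle wells above their mean, in both replicate wells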;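 note: 0% = vehicle mean plus 3 SD and 100% = vehicle minus unstimulated blank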
KCNQ2 pot conf = confirmation of rat KCNQ2 potassium channel potentiators. shares compounds with KCNQ2 pot. CHO-KCNQ2 cells, FluxOR thallium flux fluorescence. potentiation, less the hit threshold, % at 10 µM. hit rate 68% among 1,200. AID 2287;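 active = fluorescence ratio rising 3 SD or more over the vehicle control mean in both replicates, plus primary screen hit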;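 note: peak minus minimum thallium fluorescence divided by baseline after K/Tl stimulus; 0% = vehicle mean plus 3 SD and 100% = vehicle minus unstimulated blank difference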
Kir2-1 sel = selectivity of KCNQ2 potentiators: effect on mouse Kir2.1. shares compounds with KCNQ2 pot. activity over 3SD threshold, % at 10 µM. HEK293 Kir2.1, FluxOR thallium flux fluorescence. hit rate 2% among 1,200. AID 2345;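 active = fluorescence ratio rise of at least 3 SD above the vehicle-control mean, seen in both replicates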;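 note: 0% = vehicle mean plus 3 SD and 100% = vehicle minus no-stimulus blank window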
KCNQ2 W236L MoA = potentiates the retigabine-insensitive rat KCNQ2 W236L mutant channel | current increase over 3SD of negative controls (%), active compounds read high, % at 25 µM | shares compounds with KCNQ2 pot | AID 2558 | hit rate 10% among 940 | CHO KCNQ2-W236L, automated patch clamp current;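 active = current increase at least 3 SD of the untreated controls above them in both duplicate recordings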
Target sequence (O88943 whole entry W236L, looked up): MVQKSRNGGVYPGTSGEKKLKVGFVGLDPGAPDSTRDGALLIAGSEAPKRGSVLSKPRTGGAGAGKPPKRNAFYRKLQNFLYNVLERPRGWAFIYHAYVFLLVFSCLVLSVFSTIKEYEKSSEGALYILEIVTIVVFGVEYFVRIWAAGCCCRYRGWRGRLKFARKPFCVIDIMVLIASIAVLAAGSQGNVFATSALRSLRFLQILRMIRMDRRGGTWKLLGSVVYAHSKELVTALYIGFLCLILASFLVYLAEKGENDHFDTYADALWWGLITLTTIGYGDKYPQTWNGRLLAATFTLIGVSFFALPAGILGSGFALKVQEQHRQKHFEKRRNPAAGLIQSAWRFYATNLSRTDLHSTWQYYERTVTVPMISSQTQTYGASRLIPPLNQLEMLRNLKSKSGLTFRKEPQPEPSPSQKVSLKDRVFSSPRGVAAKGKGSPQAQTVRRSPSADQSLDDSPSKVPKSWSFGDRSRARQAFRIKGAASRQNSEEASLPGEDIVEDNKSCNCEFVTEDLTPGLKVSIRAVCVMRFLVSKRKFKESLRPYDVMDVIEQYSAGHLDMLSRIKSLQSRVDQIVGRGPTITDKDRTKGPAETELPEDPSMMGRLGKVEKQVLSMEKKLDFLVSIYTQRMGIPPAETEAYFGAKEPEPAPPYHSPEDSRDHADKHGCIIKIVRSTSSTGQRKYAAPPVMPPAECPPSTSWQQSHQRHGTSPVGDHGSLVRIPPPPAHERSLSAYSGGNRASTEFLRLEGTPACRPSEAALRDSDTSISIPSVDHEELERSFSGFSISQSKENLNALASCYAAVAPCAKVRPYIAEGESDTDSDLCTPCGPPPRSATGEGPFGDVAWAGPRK
Active calls of the source: *; i = inactive; . = not tested or not shown; + = active, no number.

SMILES	KCNQ2 pot	KCNQ2 inh	Kir21 confirm	HEK293 Tl flux	others
Cc1csc(SCC(=O)Nc2ccc(Cl)cn2)n1	0.39	i	.	.
COc1ccccc1C(=O)NCCC(=O)N1CC=C(c2ccccc2)CC1	.	i	.	.
O=C(COC(=O)CNC(=O)c1ccc(Cl)cc1Cl)Nc1cccc(S(=O)(=O)N2CCCC2)c1	.	i	.	.
Cc1ccccc1OC1CCN(C(=O)C2CCC(=O)N(C3CCCC3)C2)CC1 (configuration not stated)	0.66	i	.	.
COc1ccccc1NC(=O)C(CC(C)C)NC(=O)C1CCCCC1 (configuration not stated)	.	i	.	.
CCSc1nc2ccccc2c(=O)n1C1CCOC(C)(C)C1 (configuration not stated)	.	i	.	.
CS(=O)(=O)N(CCC#N)Cc1ccc(/C=C2\C(=O)Nc3ccccc32)o1	.	i	.	.
CC(O)CNCCCOc1cccc(C(F)(F)F)c1 (configuration not stated)	2.21	i	.	.
CN(C)CCC1c2ccc(Cl)cc2CCc2cccnc21 (configuration not stated) (tested in a mixture with another compound)	.	i	.	.
CCN(CC)CCCN(C(=O)c1ccc(OC)cc1)c1nc(-c2ccc(OC)cc2)cs1	1.34	i	77.5%*	i
CCOC(=O)Cn1c(=NC(=O)CSC(C)=O)sc2cc(OC)ccc21	.	i	.	.
O/N=C/c1cn(-c2ccccc2)nc1-c1cccnc1	.	i	.	.
CN(C)Cc1c(C(=O)N/N=C/C2CC=CCC2)nnn1-c1nonc1N (configuration not stated)	.	i	.	.
CNc1nc(C)cc(C)c1S(=O)(=O)c1ccc(C)cc1	.	i	i	i
COC(=O)c1c(NS(C)(=O)=O)sc2c1CCCC2	0.04	i	.	.
Cc1cc(C)c2ccc(/C=N/O)nc2c1O	11.6*	i	i	i	CHO-K1 ctr=146.6*;KCNQ1 pot spec=12.0*;KCNQ2 pot conf=-3.2;Kir2-1 sel=-17.3;KCNQ2 W236L MoA=i
CC1=NN(C(N)=S)C(=O)C1N=Nc1cccc(Cl)c1C (configuration not stated)	40*	i	i	i	CHO-K1 ctr=-6.2;KCNQ1 pot spec=-15.8;KCNQ2 pot conf=110.3*;Kir2-1 sel=-35.6;KCNQ2 W236L MoA=i
CC(Oc1ccc(Cl)cc1Cl)C(=O)NCCC1=CCCCC1 (configuration not stated)	.	i	.	.
Cc1ccccc1C1CCCN(Cc2nc(CC3CC3)no2)C1 (configuration not stated)	.	i	.	.
Oc1c(Br)cc(Cl)cc1C=Nc1ccc(N2CCOCC2)cc1	11.1*	i	i	i	CHO-K1 ctr=-0.6;KCNQ1 pot spec=0.5*;KCNQ2 pot conf=7.7*;Kir2-1 sel=-27.4;KCNQ2 W236L MoA=i
CCCOc1cccc(C(=O)NCCNC(=O)c2ccco2)c1	0.41	i	.	.
COc1cccc(CC(=O)Nc2ccccc2C(=O)N2CCOCC2)c1	0.29	i	.	.
COc1cc(/C=C/c2ccc3cccc(O)c3n2)c(Br)cc1O	6.37*	i	i	71.0%*	CHO-K1 ctr=5.7*;KCNQ1 pot spec=-12.1;KCNQ2 pot conf=-19.3;Kir2-1 sel=-39.9
Cc1c(C(N)=O)c(-c2ccccc2)nn1-c1ccccc1	0.5	i	.	.
O=C(NN1C(=O)/C(=C/c2ccc(O)c(O)c2)SC1=S)c1ccccc1	.	i	.	.
SMILES	KCNQ2 pot	KCNQ2 inh	Kir21 confirm	HEK293 Tl flux	others
CC(=O)c1cccc(NC(=O)c2cc(-c3ccco3)nc3ccccc23)c1	.	i	.	.
CCC(C(=O)c1ccc2ncccc2c1)c1ccccc1 (configuration not stated)	.	i	.	.
Cc1cc(C)c(C)c(OCCCCN(C)Cc2ccccc2)c1	.	i	26.5%*	i
CCOC(=O)C(C)(C)Oc1cccc2c1S(=O)(=O)c1ccccc1-2	0.99	i	.	.
CC(C)N=C(NS(=O)(=O)c1ccccc1)C(Cl)(Cl)Cl	.	i	.	.
COc1ccc(C[C@H]2CN3C(=NC[C@@H]3Cc3ccccc3)N2C[C@H](C)NC(=O)CCC2CCCCC2)cc1	.	i	38.5%*	i
c1cc2ccc3ccc(CN4CCOCC4)c4ccc(c1)c2c34	0.02	i	.	.
CC(C)CC(=O)N1CCN(S(=O)(=O)c2ccc3ccccc3c2)CC1	.	i	.	.
O=[N+]([O-])c1cccc(N/N=C/c2cc([N+](=O)[O-])ccc2O)c1	1.27	i	.	.
O=C(O)/C=C/C(=O)N1CCN(c2cccc(Cl)c2)CC1	0.11	i	i	i
Cc1cc(C)c2nc(SC(C)C#N)cc(C)c2c1 (configuration not stated)	5.57*	i	i	67.5%*	CHO-K1 ctr=74.7*;KCNQ1 pot spec=-8.7;KCNQ2 pot conf=-12.4;Kir2-1 sel=-44.3;KCNQ2 W236L MoA=i
COc1ccc(C(OCC(O)CNCCc2ccc(S(N)(=O)=O)cc2)c2ccc(OC)cc2)cc1 (configuration not stated)	0.06	i	.	.
CCOC(=O)c1cnn(C)c1NC(=O)c1ccc([N+](=O)[O-])cc1	.	i	.	.
CCN(c1ccc(OC)cc1)S(=O)(=O)c1nnc(NC(=O)c2ccccc2Cl)s1	.	i	.	.
COC(=O)CN1C(=O)Nc2ccc(Br)cc2C1c1ccccc1Cl (configuration not stated)	15.4*	i	i	i	CHO-K1 ctr=-13.5;KCNQ1 pot spec=+;KCNQ2 pot conf=38.2*;Kir2-1 sel=-37.3;KCNQ2 W236L MoA=6.9%*
COc1ccc(C2C(C#N)=C3NC(=O)c4c(sc5c4CCCCC5)N3C3=C2C(=O)CC(C)(C)C3)cc1 (configuration not stated)	13.3*	i	i	i	CHO-K1 ctr=69.9*;KCNQ1 pot spec=-4.4;KCNQ2 pot conf=15.2*;Kir2-1 sel=-23.0;KCNQ2 W236L MoA=i
CS(=O)(=O)Nc1ccc(C(=O)N2CC(=O)Nc3ccccc32)cc1	2.01	i	.	.
CNCCCCOc1ccccc1Cc1ccccc1	.	i	28.5%*	i
O=c1c2cc(Br)ccc2nc(-c2cccc(C(F)(F)F)c2)n1O	27.7*	i	i	611.0%*	CHO-K1 ctr=-11.5;KCNQ1 pot spec=-12.6;KCNQ2 pot conf=92.2*;Kir2-1 sel=13.8*;KCNQ2 W236L MoA=i
Cc1ccc(CSc2nnc(CCNC(=O)OC(C)(C)C)o2)cc1	.	i	29.0%*	i
COc1ccc(C(=O)OCC(=O)c2ccccc2)cc1S(=O)(=O)N1CCOCC1	0.03	i	.	.
Cc1cccc(-c2oc3ccc(-c4ccc5c(c4)OCO5)cc3c2C(=O)OCc2ccc(O)cc2)c1	0.89	i	.	.
CCOC(=O)c1c[nH]c2c(C(F)(F)F)cccc2c1=O	1.85	i	.	.
c1ccc(CN2c3ccccc3-c3nc4ccccc4n3C2c2ccccn2)cc1 (configuration not stated)	.	i	.	.
CCC1CCCCN1C(=S)NC(=O)c1cccs1 (configuration not stated)	4.63	i	.	.
COc1ccc(NS(=O)(=O)c2cc(NC(=O)c3nc4nc(C)cc(C)n4n3)ccc2C)cc1	1.03	i	.	.
CCOC(=O)N1CCN(C2CCCN(C(=O)c3ccccc3N(C)C)C2)CC1 (configuration not stated)	1.56	i	.	.
CC(=O)c1ccc(NC(=O)C(C)Sc2n[nH]c(-c3cccnc3)n2)cc1 (configuration not stated)	.	i	.	.
Clc1ccc(OCCOCCNCc2ccccc2)cc1Cl	.	i	22.5%*	i
Cc1ccc(C(C)C)c(OCCOCCN2CCNCC2)c1	.	i	.	.
